Structures are written as SMILES. The panel holds about 79,000 compounds, 15% with a hit somewhere; the sample as a whole holds those more often. Unmarked numbers belong to inactive results. The source made the active and inactive calls. Rule as the data show it: active = growth inhibition above about 70%; inactive = the rest.

The assay can be described thus: NCI Yeast Anticancer Drug Screen. Data for the mlh1 rad18 strain (AID 175). To be noted: S. cerevisiae mlh1 rad18 strain growth inhibition; at 50.0 µM; active compounds read high. The essentials:
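In this whole-cell yeast screen, a strain with altered DNA damage repair is challenged with compound, and its growth is measured against matched vehicle-treated controls.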
Take `O=C1C2C3C=CC(C3)C2C(=O)C2C3C=CC(C3)C12` (centres undefined): the growth inhibition was 99.2% (active).

Regarding `CCCCOC(=O)c1cnc[nH]c1=O`, the growth inhibition is 8.65%.

For `N#CC(c1ccc(Cl)cc1)c1ccc([N+](=O)[O-])cc1` (centres undefined), the growth inhibition was 45.5%.

As to `CN(C)C(N)=NC#N`, the growth inhibition was 67%. With `CCCCc1c(O)c(N=NC(=O)C[n+]2ccccc2)c2ccccc2c1O` the figure was 4.75%; with `CCOC(=O)C(=O)Nc1nc2c(s1)C(=O)c1ccccc1C2=O`, 96.3% (active); with `COc1ccc(C(=O)Nc2ccccc2[N+](=O)[O-])cc1`, 16.2%. On to `COc1ccccc1NC(=O)/C(=C/n1c(=S)sc2ccccc21)C(C)=O`, for which the growth inhibition was 47%. With `Cc1ccc(C)c(C(=O)/C=C/C(=O)O)c1` the figure was 65.1%.

For the origin of these results see PubChem BioAssay (NCI).
